Screening data as filed in PubChem BioAssay.
The list is not random: actives were taken first. Their share in the collection is about 1.1%.
IDE inh – cellular human IDE inhibition | P14735 | HEK cells, FAbetaB cleavage, fluorescence polarization | inhibition, % at 5.59 µM | actives 0.41% (n = 320,000);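 active = percent inhibition above the average of all tested compounds plus 3 SD, set per screening campaign, cut at about 16% in these data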;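 note: IDE supplied by intact live HEK cells; FP after avidin binding of uncleaved biotin substrate so inhibition keeps polarization high; 0% = DMSO wells and 100% = 60 µM reference IDE inhibitor Ii1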
LANA-H2B inh – blocks KSHV LANA binding to histone H2A/H2B; actives 0.6% (n = 320,000); cell-free LANA-H2A/H2B peptide, fluorescence polarization; AID 2629; inhibition, % (no concentration beside the values); in the data active = inhibition mostly above about 10%, no sharp cut-off; inactive = mostly below about 6.7%
IDE act – activators of human insulin-degrading enzyme in cells; actives 0.073% (n = 340,000); P14735; HEK cells, FAbeta-B cleavage, fluorescence polarization; 0% vehicle, 100% cell-free pure enzyme wells; activation, % at 5.96 µM;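 active = activation above the mean of all tested compounds plus 3 SD, set per screening campaign, cut at about 17% in these data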
HDAC3 inhib – blocks human histone deacetylase 3 | O15379 | AID 2718 | inhibition, % at 8.3 µM | recombinant HDAC3, fluorogenic peptide/trypsin coupled, fluorescence | actives 0.15% (n = 320,000); in the data active = inhibition above about 26%, passing the limit was not always enough; inconclusive = no clear call, values can overlap the other calls
IDE inh confirm – confirmation of human insulin-degrading enzyme inhibitors in cells. shares compounds with IDE inh. HEK cells, FAbetaB cleavage, fluorescence polarization. AID 435028. actives 51% (n = 1,200). inhibition, % at 5.59 µM;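 active = mean inhibition across triplicate wells above the cutoff set by the earlier primary insulin-degrading enzyme screen, cut at about 16% in these data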;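 note: 0% = DMSO wells and 100% = 60 µM reference IDE inhibitor Ii1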
HEK293 tox – counter-screen for IDE inhibitors: cytotoxicity in HEK cells; HEK293 cytotoxicity, ATP luminescence; inhibition, % at 5.59 µM; actives 28% (n = 1,200); shares compounds with IDE inh; in the data active = inhibition above about 22%;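 note: 0% = vehicle wells and 100% = reference cytotoxic drug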
Starred values were filed as active, the others as inactive; ? = inconclusive; . = not tested or not shown.

SMILES	IDE inh	LANA-H2B inh	IDE act	HDAC3 inhib	IDE inh confirm	HEK293 tox
COc1ccccc1-[n+]1c(C)cc(/C=C2\Sc3ccccc3N2C)cc1C	51.9*	-50.6	-69.9	?	103.5*	112.6*
CCN(CC)c1ccc2c(c1)OC(N)=C(C#N)C2c1cccnc1 (stereo not drawn)	49.2*	-41.2	-28.2	10.2	30.8*	70.0*
CCOC(=O)C1CCN(C(=O)COC(=O)c2cc([N+](=O)[O-])ccc2N2CCOCC2)CC1	-3.0	3.1	-2.6	3.6	.	.
CN(CC1COc2ccccc2O1)C(=O)c1cc(COc2c(F)cccc2F)on1 (stereo not drawn)	2.9	3.6	0.1	3.5	.	.
Cc1ccc2[nH]c3c(N4CCN(Cc5ccccc5)CC4)ncnc3c2c1	35.6*	-4.7	-12.8	-9.0	17.5*	40.5*
COc1cccc(NC(=O)c2cc(-c3ccc(C)o3)nc3ccccc23)c1	4.0	-5.3	1.3	?	.	.
COC(=O)c1cccc(N2CCCC2=O)c1	2.1	0.2	5.4	.	.	.
Cc1n[nH]c(C)c1N1C(=O)c2cccc3c(N4CCCCCC4)ccc(c23)C1=O	121.7*	64.7*	-67.2	9.7	25.9*	10.3
C=CCNc1ncnc2c1[nH]c1ccc(C)cc12	30.1*	2.3	-17.7	-31.2	14.9	35.1*
CCc1c(C#N)c(SCc2c(C)noc2C)nc2c1C(=O)CC(C)(C)C2	17.8*	-1.1	-11.5	-0.4	1.1	32.4*
Clc1ccc(N=c2ssnc2Cl)cc1	0.3	5.6	-8.8	13.7	.	.
CCCCCc1c(C)nc(N2CCc3ccccc3C2)[nH]c1=O	.	.	4.3	.	.	.
O=C(O)Cc1sc(N/N=C\c2ccncc2)nc1-c1ccccc1	40.0*	-1.4	-67.0	8.4	32.1*	10.2
COc1ccc(-c2noc(CSc3nnc(-c4ccccc4)n3C)n2)cc1	16.7*	6.7	-17.6	-1.6	9.4	16.1
Cc1ccc(Cl)cc1-n1c(=O)cc(N2CCN(C(=O)c3ccco3)CC2)[nH]c1=O	6.8	1.0	5.4	-0.4	.	.
COc1ccc2[nH]cc(CCNS(=O)(=O)c3ccccc3)c2c1	3.4	0.8	4.2	2.1	.	.
CC(C)c1onc(C(=O)N2CCC(C(N)=O)CC2)c1[N+](=O)[O-]	0.8	-5.0	3.3	-7.3	.	.
CC(C)[C@H]1COCCS(=O)(=O)N1Cc1ccccc1-c1ccccc1	.	.	2.7	.	.	.
CN(C)c1ccc(/C=C(/C(=O)c2ccc(Cl)cc2Cl)n2cncn2)cc1	141.3*	.	-145.9	.	161.8*	28.2*
Cc1nn(-c2ccccc2)c2[nH]c(=O)c(CNc3ccc(N4CCOCC4)cc3)cc12	4.4	-0.6	6.1	1.5	.	.
Cn1c(SCC(=O)OC2CCCCC2)nnc1-c1ccco1	18.9*	1.3	-7.4	8.4	5.0	13.5
c1ccc(CN2CCN(c3ncnc4c3[nH]c3ccccc34)CC2)cc1	33.1*	0.7	-2.3	-19.3	17.9*	57.9*
COCCN1C(=O)/C(=C/c2ccc(N3CCCC3)cc2)SC1=S	26.2*	-9.0	-36.9	14.9	77.3*	12.9
O=C(NNc1c(F)c(F)cc(F)c1F)c1ccco1	3.7	-5.7	-2.2	3.5	.	.
COc1ccc(/C=C(/C(=O)c2ccc(Cl)cc2Cl)n2cncn2)cc1	0.3	-1.1	5.5	?	.	.
SMILES	IDE inh	LANA-H2B inh	IDE act	HDAC3 inhib	IDE inh confirm	HEK293 tox
O=C(CCNC(=O)OCc1ccccc1)NC1CCCCC1	-3.1	3.6	3.0	-3.0	.	.
Cc1sc2ncnc(N3CCC(C(=O)NNC(=O)COc4ccc(Br)cc4)CC3)c2c1C	22.4*	3.8	-10.4	5.5	12.5	11.3
Cn1c(SCC(=O)Nc2ccc3nc(SCC(=O)N4CCCC4)sc3c2)nnc1-c1ccccc1	21.4*	3.1	.	6.5	14.1	10.1
C=CCNC(=S)NNc1nc2c(c(=O)[nH]1)C1(CCCCC1)Cc1ccccc1-2	7.7	-35.0	2.8	-5.4	.	.
CC(=O)Nc1cc(N=Cc2ccc(O)cc2O)c(Cl)cc1Cl	17.9*	5.2	-54.7	-1.9	32.3*	11.2
COc1cc(C(=O)OCC(=O)NCC2CCCCC2)ccc1OCC(C)C	-5.4	3.1	-1.3	14.0	.	.
COc1cc(/C=C2\SC(=S)N(NS(=O)(=O)c3ccccc3)C2=O)ccc1O	74.3*	-9.1	-102.6	.	160.8*	6.6
Cc1cccc(NC(=O)CSc2ncnc3sc(C)c(C)c23)n1	.	-3.2	-3.0	1.3	.	.
O=C(O)COC(=O)Cc1ccccc1Nc1c(Cl)cccc1Cl	0.9	6.1	2.0	-9.2	.	.
O=C(Cc1c(F)cccc1Cl)NNC(=O)c1ccccc1Cl	-1.7	-6.1	0.5	-5.8	.	.
CCN1/C(=C/c2ccc3cc(C)ccc3[n+]2CC)Sc2cc(C)c(C)cc21	.	.	-227.4	.	.	.
COc1cc(/C=N/N=C(\N)c2nonc2N)ccc1O	2.7	-3.2	4.7	?	.	.
CN1C(=O)C(N=Nc2ccc([N+](=O)[O-])cc2)SC1=S (stereo not drawn)	.	.	-2.3	.	.	.
O=C(/C=C/c1ccc(F)cc1)N1CCCN(C(=O)/C=C/c2ccc(F)cc2)CC1	24.4*	4.0	-12.2	1.9	6.9	5.5
C(=NOCCc1ccccc1)c1ccccn1	.	.	3.6	.	.	.
COc1cccc(/C=N/Nc2ncnc3c2[nH]c2ccc(C)cc23)c1OC	62.7*	-1.1	-45.3	5.9	59.4*	13.6
CCOC(=S)SCC(=O)N1CCc2cc(OC)ccc2C1C1C(=O)CCCC1=O (stereo not drawn)	1.4	1.1	-3.2	-0.7	.	.
c1ccc2c(c1)CCN(c1ncnc3c1[nH]c1ccccc13)C2	20.6*	0.7	-24.7	-3.9	17.4*	80.3*
CC(=O)N1CCN(C(=O)CCNS(=O)(=O)c2ccc(Br)cc2)CC1	1.5	-7.4	1.1	1.5	.	.
Cc1sc2ncnc(SCC(=O)NC(=O)c3cccn3C)c2c1C	19.2*	-1.1	-10.8	-6.8	2.5	17.7
COC1=CC(=Cc2c(N)n3nc(CC(=O)N4CCCCC4)sc3nc2=O)C=C(OC)C1=O	40.6*	-8.8	-78.7	-2.5	25.9*	4.6
COc1ccc([N+](=O)[O-])cc1/C=N/NC(=O)/C(=C\c1cccs1)NC(=O)c1ccccc1	28.2*	2.2	-3.7	5.6	14.4	8.1
O=C(CC(C(=O)O)c1ccc(Cl)cc1Cl)c1ccc(Cl)cc1 (stereo not drawn)	0.2	0.7	3.0	-5.9	.	.
CC1CCN(c2ccc3c(c2)S(=O)(=O)c2cccc(C(=O)O)c2C3=O)CC1	31.7*	-2.4	-31.6	13.6	47.9*	5.4
CC(C)CSC1=NSC2=NC(=O)/C(=C\c3coc4ccccc4c3=O)C(=N)N12	62.9*	60.3*	-128.0	9.5	106.1*	8.1
COc1cc2[nH]c3c(N4CCN(c5ccc(Cl)cc5)CC4)ncnc3c2cc1OC	51.7*	3.5	-28.7	-4.3	27.2*	37.9*
Cc1nc2ccc(Cl)cc2c(-c2ccccc2F)c1CC(=O)O	0.5	-4.0	6.6	.	.	.
CCN1/C(=C/c2ccc3cc(C)ccc3[n+]2CC)Sc2ccccc21	90.7*	-134.5	-57.6	18.9	135.9*	112.8*
COC(=O)CCCC1=CC2=C(c3ccccc3)C(=O)C(C)(OC(=O)C3CCCC3)C(=O)C2=CN1c1ccccc1 (stereo not drawn)	-2.9	-1.8	6.6	6.0	.	.
